Bioassay records deposited in PubChem by several laboratories.
Mcl1-Bid inh: Mcl-1/Bid interaction inhibition | Q07820 | TR-FRET Mcl-1/Bid-Dy647 peptide binding, 1536-well | inhibition, % at 21.7 µM | 220,000 compounds, 0.97% hits | AID 1021;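 active = compounds that cut the binding signal by more than half at the single screening dose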;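 also: His-tagged Mcl-1 with europium anti-His antibody binding Bid BH3 peptide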
Target sequence (Q07820 whole entry, looked up): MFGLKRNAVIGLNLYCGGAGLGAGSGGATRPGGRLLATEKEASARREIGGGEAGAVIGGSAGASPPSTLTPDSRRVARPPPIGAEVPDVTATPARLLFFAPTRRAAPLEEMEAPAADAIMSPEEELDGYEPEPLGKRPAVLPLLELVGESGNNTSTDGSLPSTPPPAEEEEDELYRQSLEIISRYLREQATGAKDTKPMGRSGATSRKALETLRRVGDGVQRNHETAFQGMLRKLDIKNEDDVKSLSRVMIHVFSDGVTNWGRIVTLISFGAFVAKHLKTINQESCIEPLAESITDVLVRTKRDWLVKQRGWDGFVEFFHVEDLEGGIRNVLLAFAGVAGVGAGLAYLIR
Mcl1 Noxa PPI: Mcl-1/Noxa interaction inhibition; Q07820; TR-FRET Mcl-1/Noxa peptide binding, 2 h; inhibition, % at 21.7 µM; 220,000 compounds, 1.5% hits; AID 1022;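 active = compounds that cut the protein-peptide binding signal by more than 50% relative to plate controls in a single-dose test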;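 also: His-tagged Mcl-1 with rhodamine Noxa BH3 peptide and terbium anti-His antibody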
Bim-Mcl-1: human Bim-Mcl-1 interaction inhibition | Q07820 | Bead-based flow cytometry, Bim peptide-Mcl-1 binding | inhibition, % at 10 µM | 190,000 compounds, 0.1% hits; in the data active = inhibition above about 40%
14-3-3 Bad inh: disrupts binding of bovine 14-3-3 zeta to phospho-Bad peptide; P63103; TR-FRET 14-3-3zeta/Dy647-pBad peptide displacement, 1 h; inhibition, % at 21.7 µM; 220,000 compounds, 0.71% hits;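 active = inhibition above about 70%, limit read from the data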
Target sequence (P63103 whole entry, looked up): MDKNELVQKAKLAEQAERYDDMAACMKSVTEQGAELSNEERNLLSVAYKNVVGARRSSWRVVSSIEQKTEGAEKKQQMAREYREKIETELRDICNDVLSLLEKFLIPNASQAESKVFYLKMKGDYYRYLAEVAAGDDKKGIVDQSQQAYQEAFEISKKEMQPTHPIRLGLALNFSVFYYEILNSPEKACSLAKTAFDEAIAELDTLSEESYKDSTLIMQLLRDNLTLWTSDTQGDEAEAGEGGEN
p47phox inh: inhibitors of human p47phox binding | inhibition, % at 24.7 µM | 220,000 compounds, 0.53% hits | AID 1274 | p47phox/p22phox peptide binding, fluorescence polarization, 2 h;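 active = inhibition above about 30%, limit read from the data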
A number is an active result. Shown are actives, neighbours in structure and some others; about 3.2% of the full set was active somewhere.

For CNC(=O)OCc1cccc(COC(=O)NC)n1 the results were Mcl1-Bid inh inactive, Mcl1 Noxa PPI inactive, Bim-Mcl-1 inactive, 14-3-3 Bad inh inactive and p47phox inh 39.1.
COc1ccc(NC(=O)c2ccccc2N(Cc2ccccc2)S(C)(=O)=O)cc1OC was read as Mcl1-Bid inh inactive, Mcl1 Noxa PPI inactive, Bim-Mcl-1 inactive, 14-3-3 Bad inh inactive and p47phox inh inactive.
`O=C(/C=C/c1ccccc1)Nc1ccc(C(=O)N2CCCCC2)cc1` gave Mcl1-Bid inh inactive, Mcl1 Noxa PPI inactive, Bim-Mcl-1 inactive, 14-3-3 Bad inh inactive and p47phox inh inactive.
Screening O=C1c2cccc3cccc(c23)C(=O)N1CCN1CCN(C(=S)Nc2ccccc2)CC1 returned Mcl1-Bid inh inactive, Mcl1 Noxa PPI inactive, Bim-Mcl-1 inactive, 14-3-3 Bad inh inactive and p47phox inh inactive.
Screening CC1CCc2sc(C(=O)Nc3ccc(N4CCOCC4)cc3)cc2C1 (centres undefined) returned Mcl1-Bid inh inactive, Mcl1 Noxa PPI 52.5, Bim-Mcl-1 inactive, 14-3-3 Bad inh inactive and p47phox inh inactive.
Screening CCOCCCNC(=O)c1ccc(-n2c(=S)[nH]c3ccccc3c2=O)cc1 returned Mcl1-Bid inh inactive, Mcl1 Noxa PPI inactive, Bim-Mcl-1 inactive, 14-3-3 Bad inh inactive and p47phox inh inactive.
Cc1[nH]nc(-c2ccc(OCc3cnn(-c4ccccc4)c3)cc2O)c1Oc1ccccc1F was read as Mcl1-Bid inh 59, Mcl1 Noxa PPI inactive, Bim-Mcl-1 inactive, 14-3-3 Bad inh inactive and p47phox inh inactive.
For CC1(C)CC(=O)C(C=Nc2cccc(/N=C/C3=C(O)CC(C)(C)CC3=O)n2)=C(O)C1 the results were Mcl1-Bid inh inactive, Mcl1 Noxa PPI 85, Bim-Mcl-1 inactive, 14-3-3 Bad inh inactive and p47phox inh inactive.
Cc1cc(C)c(S(=O)(=O)NCc2cn3c(C)csc3n2)cc1C was read as Mcl1-Bid inh inactive, Mcl1 Noxa PPI 76, Bim-Mcl-1 inactive, 14-3-3 Bad inh inactive and p47phox inh inactive.
CCN(CC)c1ccc(NC(=O)c2cccnc2)c(C)c1 was read as Mcl1-Bid inh inactive, Mcl1 Noxa PPI inactive, Bim-Mcl-1 inactive, 14-3-3 Bad inh inactive and p47phox inh inactive.
C=CCOc1ccc(C(=O)CC)cc1OC was read as Mcl1-Bid inh inactive, Mcl1 Noxa PPI inactive, Bim-Mcl-1 inactive, 14-3-3 Bad inh inactive and p47phox inh inactive.
`CCn1c(C)c(CS(=O)(=O)c2ccccc2)[nH]c1=O` gave Mcl1-Bid inh inactive, Mcl1 Noxa PPI inactive, Bim-Mcl-1 inactive, 14-3-3 Bad inh inactive and p47phox inh inactive.
Screening CC(OCC(O)CN(C)CCOc1ccccc1)c1ccc(Cl)cc1 (centres undefined) returned Mcl1-Bid inh inactive, Mcl1 Noxa PPI inactive, Bim-Mcl-1 inactive, 14-3-3 Bad inh 74.2 and p47phox inh inactive.
O=C(O)c1ccccc1-n1ncc2c1/C(=C/c1ccc(Cl)cc1)CC2 was read as Mcl1-Bid inh inactive, Mcl1 Noxa PPI inactive, 14-3-3 Bad inh 79.0 and p47phox inh inactive.
CC(=O)NC1C(=O)N=C(SCc2ccccc2)NC1=O (centres undefined) was read as Mcl1-Bid inh inactive, Mcl1 Noxa PPI inactive, Bim-Mcl-1 inactive, 14-3-3 Bad inh inactive and p47phox inh inactive.
`CN(C)c1ccc(C(CNC(=O)c2ccccc2Br)c2c[nH]c3ccccc23)cc1` (centres undefined) gave Mcl1-Bid inh inactive, Mcl1 Noxa PPI 78, Bim-Mcl-1 inactive, 14-3-3 Bad inh inactive and p47phox inh inactive.
O=c1oc2ccccc2cc1-c1ccccc1 was read as Mcl1-Bid inh inactive, Mcl1 Noxa PPI inactive, Bim-Mcl-1 inactive, 14-3-3 Bad inh inactive and p47phox inh inactive.
O=C(CCN1C(=O)c2cccc([N+](=O)[O-])c2C1=O)Nc1nccs1 was read as Mcl1-Bid inh inactive, Mcl1 Noxa PPI inactive, Bim-Mcl-1 inactive, 14-3-3 Bad inh inactive and p47phox inh inactive.
`CSCC[C@H](NC(=O)OC(C)(C)C)c1nnc(SCC(=O)N(C)C)o1` gave Mcl1-Bid inh inactive, Mcl1 Noxa PPI 67.4, Bim-Mcl-1 inactive, 14-3-3 Bad inh inactive and p47phox inh inactive.
Screening CC1(C)Cc2c(C#N)c(N)sc(=S)c2CS1 returned Mcl1-Bid inh inactive, Mcl1 Noxa PPI inactive, Bim-Mcl-1 inactive, 14-3-3 Bad inh inactive and p47phox inh 51.6.
For CN1CCN(Cc2cccc(Oc3ccccc3)c2)CC1 the results were Mcl1-Bid inh inactive, Mcl1 Noxa PPI inactive, Bim-Mcl-1 inactive, 14-3-3 Bad inh 70 and p47phox inh inactive.
CCOC(=O)C1CCCN(Cc2ccccc2C)C1 (centres undefined) was read as Mcl1-Bid inh inactive, Mcl1 Noxa PPI inactive, Bim-Mcl-1 inactive, 14-3-3 Bad inh 76 and p47phox inh inactive.
`N=c1n(Cc2ccccc2)c2ccccc2n1CC(O)COc1ccc(Cl)cc1Cl` (centres undefined) gave Mcl1-Bid inh inactive, Mcl1 Noxa PPI inactive, Bim-Mcl-1 inactive, 14-3-3 Bad inh inactive and p47phox inh 48.2.
Cc1cc(N)c2cc(NC(=O)/C=C/c3ccccc3Cl)ccc2n1 was read as Mcl1-Bid inh inactive, Mcl1 Noxa PPI inactive, 14-3-3 Bad inh inactive and p47phox inh 97.3.
CCOC(=O)c1cc(C#N)c(SCC(=O)O)[nH]c1=O was read as Mcl1-Bid inh inactive, Mcl1 Noxa PPI inactive, Bim-Mcl-1 inactive, 14-3-3 Bad inh inactive and p47phox inh inactive.
COc1ccccc1NC(=O)Nc1nn(C)c2cccc(N(C)C)c12 was read as Mcl1-Bid inh inactive, Mcl1 Noxa PPI inactive, 14-3-3 Bad inh inactive and p47phox inh inactive.
COc1cc(C(=O)Nc2ccc(N(C)C)cc2)c([N+](=O)[O-])cc1OC was read as Mcl1-Bid inh inactive, Mcl1 Noxa PPI 69.2, Bim-Mcl-1 inactive, 14-3-3 Bad inh inactive and p47phox inh inactive.
COC(Cc1n[nH]c(=S)n1-c1ccccc1)OC was read as Mcl1-Bid inh inactive, Mcl1 Noxa PPI inactive, Bim-Mcl-1 inactive, 14-3-3 Bad inh 76 and p47phox inh inactive.
Screening Cc1oc(-c2ccccc2Cl)nc1CN1CCCN(C(=O)c2ccco2)CC1 returned Mcl1-Bid inh inactive, Mcl1 Noxa PPI inactive, Bim-Mcl-1 inactive, 14-3-3 Bad inh inactive and p47phox inh inactive.
Screening COc1ccc(-c2csc(NC(=O)CSc3nc(C)cs3)n2)cc1 returned Mcl1-Bid inh inactive, Mcl1 Noxa PPI inactive, Bim-Mcl-1 inactive, 14-3-3 Bad inh inactive and p47phox inh inactive.
For Cc1ccccc1CN1CCN(S(C)(=O)=O)CC1 the results were Mcl1-Bid inh inactive, Mcl1 Noxa PPI inactive, 14-3-3 Bad inh inactive and p47phox inh inactive.
For OC1CCN(Cc2cccc(Oc3ccccc3)c2)CC1 the results were Mcl1-Bid inh inactive, Mcl1 Noxa PPI inactive, Bim-Mcl-1 inactive, 14-3-3 Bad inh inactive and p47phox inh inactive.
For O=C(NCC(=O)N(c1cccnc1)C(C(=O)NC1CCCC1)c1cccs1)c1ccco1 (centres undefined) the results were Mcl1-Bid inh inactive, Mcl1 Noxa PPI inactive, Bim-Mcl-1 inactive and 14-3-3 Bad inh inactive.
`CCCCC(C(=O)OCC)C(N)Cc1ccc(F)cc1` (centres undefined) gave Mcl1-Bid inh inactive, Mcl1 Noxa PPI inactive, Bim-Mcl-1 98, 14-3-3 Bad inh inactive and p47phox inh inactive.
